From PubChem BioAssay
Only some compounds are listed: those with a hit (about 1.4% of all), similar ones and a draw of the others.
TrxR1 substrate: rat thioredoxin reductase 1 substrate activity | O89049 | purified TrxR1 substrate turnover, NADPH consumption readout | Potency, µM (highest dose often 114 µM) | 390,000 compounds, 0.01% hits | AID 588456; also: nearly all actives have a fitted effect of over 50% in size
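Rat TrxR1, dispensed at 90 nM, was prereduced with 400 uM NADPH (final) for 5 min at ~22 deg C, then incubated with compound 15 min before 400 uM selenite. A first-read NADPH fluorescence drop versus no-compound background flagged substrates.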
LDHA block: blocks human lactate dehydrogenase A; purified LDHA, NADH/diaphorase-resazurin fluorescence; active compounds read low; 480,000 compounds, 0.15% hits; activity change, % (values are at about 110 or 230 µM); in the data active = activity change below about -30%; inconclusive = mostly about -25% to -30%
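Remaining NADH was detected by diaphorase (0.133 mg/mL) converting 37 µM resazurin to fluorescent resorufin, read at 0 and 20 minutes. The preceding 5-minute room-temperature reaction used 2 nM LDHA, 0.2 mM sodium pyruvate and 0.06 mM NADH at pH 7.4.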
TrxR1 inh: blocks rat thioredoxin reductase 1 | recombinant rTrxR1, NADPH fluorescence consumption, selenite substrate | 390,000 compounds, 1% hits | Potency, µM (series often up to 114 µM), most hits filed as inhibitors; also: nearly all actives have a fitted effect of over 65% in size
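Rat TrxR1 (90 nM in the dispensed reagent) was pre-reduced with 400 uM NADPH for 5 min at room temperature, then incubated with compound for 15 min. After 400 uM selenite was added, NADPH fluorescence (Ex 340/Em 450 nm) was followed for 8 min.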
GLS inhibitor: inhibitors of human glutaminase (GLS); GLS enzymatic activity, qHTS titration; Potency, µM (doses to about 45.5 µM), usual class: inhibitors; 410,000 compounds, 0.21% hits
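Assay buffer: 45 mM KH2PO4 pH 8.2, 0.02% Tween-20. hKGA acts on L-glutamine (1 mM solution added); product glutamate is reported by an oxidase/peroxidase Amplex Red coupling, with fluorescence taken at baseline and 30 min.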
PKM2 activator: increases activity of human pyruvate kinase M2; P14618; purified PKM2, Kinase-Glo ATP luminescence, activation; response scale: 0% is enzyme alone, no compound; Potency, µM (highest dose often 57.5 µM), most hits filed as activators; 260,000 compounds, 0.34% hits; also: nearly all actives have a fitted effect of over 55% in size
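ATP formation by purified human PK-M2, quantified via coupled luciferase luminescence after 1 h at room temperature with 0.1 mM ADP and 0.5 mM PEP final.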
IDH1 R132H inh: human IDH1 R132H inhibition; O75874; IDH1-R132H enzyme, NADPH consumption, diaphorase/resazurin fluorescence; Potency, µM (titrated, usually from 76.6 µM), usual class: inhibitors; 390,000 compounds, 0.093% hits; also: nearly all actives have a fitted effect of over 65% in size
Target sequence (O75874 whole entry R132H, stated change not applied): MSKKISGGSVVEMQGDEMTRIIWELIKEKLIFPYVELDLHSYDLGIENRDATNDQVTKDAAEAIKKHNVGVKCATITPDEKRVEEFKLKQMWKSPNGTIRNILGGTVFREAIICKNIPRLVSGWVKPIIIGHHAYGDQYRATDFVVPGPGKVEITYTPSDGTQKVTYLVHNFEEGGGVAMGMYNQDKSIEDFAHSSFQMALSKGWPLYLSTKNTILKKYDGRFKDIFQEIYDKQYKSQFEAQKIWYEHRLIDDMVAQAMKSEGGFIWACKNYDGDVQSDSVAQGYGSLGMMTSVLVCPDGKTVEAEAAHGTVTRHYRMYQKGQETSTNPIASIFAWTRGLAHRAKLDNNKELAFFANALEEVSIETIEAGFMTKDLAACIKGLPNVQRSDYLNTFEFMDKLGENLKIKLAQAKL
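IDH1-R132H (0.5 ug/mL dispensed) in pH 7.5 Tris buffer was preincubated 30 min with compound, then given a substrate mix of 0.016 mM NADPH and 2 mM alpha-KG for 80 min at room temperature; remaining NADPH was read by diaphorase/resazurin fluorescence.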
Hits are given with their value; n = inactive; u = inconclusive; x = not tested or not shown; ! = not active in a repeat; [ ] = another dose, or the depositor's remark. Unless noted, calls follow the shape of the dose curve; as a rule, active = well fitted curve in the direction sought with a large enough effect; inconclusive = small, poorly fitted or top-dose-only effect, or another doubt; inactive = no such curve, though single readings can be large; an effect the other way counts as inactive or inconclusive.

SMILES | TrxR1 substrate | LDHA block | TrxR1 inh | GLS inhibitor | PKM2 activator | IDH1 R132H inh
CC(C)(C)c1ccc(NS(=O)(=O)c2ccc(N)cc2)cc1 | n | n | n | n | n | n
O=C(NCc1ccco1)C1Cc2ccccc2CN1S(=O)(=O)c1ccccc1F (stereo not given) | n | n | 15.8µM | n | x | n
CNc1ccc(Br)cc(C(=O)/C=C/c2ccc(OC)cc2)c1=O | n | n | n | n | n | n
Cc1cccc(N2CCN(C(=O)Cn3sc4nc(C)cc(C)c4c3=O)CC2C)c1 (stereo not given) | n | n | n | n | u | n
CS(=O)(=O)Oc1ccc2c(=O)c(Oc3ccccc3Br)c(C(F)(F)F)oc2c1 | x | n | x | x | x | x
CCOC(=O)C(NC(=O)CCl)(Nc1sc(C)c(CC)c1C#N)C(F)(F)F (stereo not given) | n | n | 56µM | n | n | n
O=C1N=C(N2CCOCC2)S/C1=C/c1ccc(-c2ccccc2Cl)o1 | n | n | n | n | n | n
CC(=O)N1N=C(c2ccc(Cl)cc2)CC1c1ccco1 (stereo not given) | n | n | n | n | 25µM | n
CC(=O)Nc1ccc(C=NNC(=O)c2ccc(NS(=O)(=O)c3cccs3)cc2)cc1 | n | -32.5 | n | n | x | n
O=[N+]([O-])c1ccc(O)c(/C=N/Nc2nn[nH]n2)c1 | n | -46 | n | n | n | n
CCN(CC)c1ccc(NC(=O)Nc2ccc(C(C)=O)cc2)cc1 | n | n | n | n | n | n
CC(C)C(Cl)=NOC(=O)Nc1ccc(S(N)(=O)=O)cc1 | n[11.4 µM] | n | 0.794µM | n | x | n
COc1ccccc1C1C(C(=O)c2cc3ccccc3o2)=C(O)C(=O)N1CCN1CCOCC1 (stereo not given) | n | n | 22.4µM | n | n | n
Cc1nc(-c2ccccn2)sc1C(=O)NC1CCC(C(F)(F)F)CC1 (stereo not given) | x | n | x | x | x | x
CCc1nnc(NC(=O)c2cc(=O)c3ccccc3o2)s1 | x | n | x | x | x | x
COc1ccc(C(C)=O)cc1COC(=O)CCNS(=O)(=O)c1ccc(C(C)=O)cc1 | n | n | 39.8µM | n | n | n
CC(=O)c1ccc(NCC(=O)N2N=C(c3ccc(C)o3)CC2c2ccco2)cc1 (stereo not given) | x | n | x | x | x | x
COCc1cc(=O)[nH]c(SCCS(=O)(=O)c2ccc(Cl)cc2Cl)n1 | n | n | 1.3µM | n | n | n
Cc1ccc(-c2cc(C(=O)OCC(=O)NC(=O)C3CCCCC3)c3ccccc3n2)o1 | x | n | x | x | x | x
CCCCn1c(SCC(=O)N2CCCC2)nnc1-c1ccccc1 | n | n | 89µM | n | n | n
O=C1ON=C(c2ccc(Cl)c([N+](=O)[O-])c2)/C1=C/c1cccc([N+](=O)[O-])c1O | n | -31.0 | n | n | x | n
CSC(SC)=C(C#N)C(=O)c1ccccc1 | n | n | 17.8µM | u | n | n
c1ccc(-n2nnnc2CSc2nnc(N3CCOCC3)n2-c2ccccc2)cc1 | x | n | x | x | x | x
NC(=O)C1CCN(C2=C(Cl)C(=O)c3ccccc3C2=O)CC1 | n | n | 1µM | n | u | n
CCOC(=O)COc1ccc2c(=O)c(Oc3cc(C)c(Cl)c(C)c3)coc2c1 | x | n | x | x | x | x
SMILES | TrxR1 substrate | LDHA block | TrxR1 inh | GLS inhibitor | PKM2 activator | IDH1 R132H inh
Cc1cc(C)nc(SCc2cc(=O)c(OC(=O)c3ccc(Cl)c([N+](=O)[O-])c3)co2)n1 | n | n | u | n | n | n
Cc1onc(-c2c(Cl)cccc2Cl)c1C(=O)N[C@@H]1C(=O)N2[C@@H]1SC(C)(C)[C@@H]2C(=O)O | n | n | n | 10µM! | x | n
Cc1ccc(O)c(NC(=O)CCS(=O)(=O)c2nc(-c3cccs3)cc(C(F)(F)F)n2)c1 | n | n | 20µM | n | x | n
CC1=C/C(=C(\c2ccc(O)c(C)c2)c2ccccc2S(=O)(=O)O)C=CC1=O | n | n | n | n | n[11.5 µM] | n
C/C(CC12CC3CC(CC(C3)C1)C2)=N\NC(=O)C1CC1 | x | n | x | x | x | x
CCOC(=O)Cc1csc(N/N=C\c2cccc(Br)c2)n1 | n | n | n | 20µM | n | n
COc1ccccc1C(=O)NC(=S)Nc1cccc2cc(O)ccc12 | n | n | u | n | x | n
CC(C)(C)c1ccc(S(=O)(=O)/C=C/C#N)cc1 | n | n | 2.1µM! | x | x | x
N#CC1=C(N)n2c(s/c(=C\c3ccco3)c2=O)=C(C#N)C1c1ccco1 (stereo not given) | n | n | u | 11.2µM | n | n
CCn1c(C(C)(C)Oc2ccc(Cl)c(C)c2)n[nH]c1=S | x | n | x | x | x | x
CC1(C)Cc2c(C#N)c(SCC(=O)O)nc(N3CCOCC3)c2CO1 | n | n | n | n | x | n
COc1cccc(C2CC(=O)Nc3nc(N)sc32)c1OCC(C)C (stereo not given) | x | n | x | x | x | x
CC1=C(C(=O)c2ccccc2)C(c2cccc(Oc3ccc(Cl)cc3)c2)NC(=O)N1 (stereo not given) | x | n | x | x | x | x
Cc1ccc(NC(=O)COc2c(CO)cc(F)cc2CO)cc1 | x | n | x | x | x | x
Cc1ccc(/C=N/Nc2nc3ccccc3s2)o1 | n | n | n | 8.9µM | n | n
Cc1nnc(SCC(=O)Nc2ccc(S(N)(=O)=O)cc2)n(N)c1=O | n | -39 | n | n | x | n
CCc1cccc2c(C(=O)CSc3n[nH]c(C(C)C)n3)c[nH]c12 | x | n | x | x | x | x
CCc1ccc(Nc2ncnc3c2cnn3-c2cccc(C)c2)cc1 | x | n | x | x | x | x
N#Cc1c(N2CCN(C(=O)C(=O)NCCO)CC2)nc(-c2ccccc2)c2c1CCCC2 | x | n | x | x | x | x
COc1cc2c(cc1NC(=O)CSc1nnc(Cc3cccs3)n1Cc1ccco1)oc1ccccc12 | n | n | 14µM | n | n | n
O=C(NCc1ccc2c(c1)OCO2)C1CCN(S(=O)(=O)c2cccs2)CC1 | n | n | n | n | 8.9µM | n
COCCSc1ccccc1C(=O)Nc1cc(C)on1 | n | n | n | n | 31.6µM | n
O=c1oc2cc(O)ccc2c2oc3cc(O)ccc3c12 | n | n | n | 7.9µM | n | n
CC(C)C(NC(=O)COc1cc(Cl)ccc1Cl)c1nc2ccccc2[nH]1 (stereo not given) | x | n | x | x | x | x
